Laboratory results published in PubChem BioAssay.
The source made the active and inactive calls.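 Rule for the calls, unless noted: active = visual image review flags a hit and inhibition of aggregation exceeds 20%; inconclusive = visual hit but inhibition at or below 20%; inactive = no hit on visual image review.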

Legend:
[1] = inhibitors of TNFa-induced NFkB p65 translocation, primary screen, imaging, HUVEC, MLSMR starter and 10KST1 sets (AID 438;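 active = inhibition above 20% together with a positive visual image hit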;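 note: compound added about 3h40 before a 20 min TNFalpha stimulation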;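 for inhibition: signal is the nuclear over cytoplasmic p65 intensity ratio per well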); conditions: HUVEC TNFa-induced p65 nuclear translocation; cell count: measured here: nuclei count (cytotoxicity indicator), at 2.08 µM; inhibition: at 2 µM, stronger effect = higher value, 0% TNFa-plus-vehicle, 100% no-TNFa wells
[2] = inhibitors of mutant huntingtin aggregation, primary screen, imaging, exon1htt(103Q)mCFP cells, high-content imaging (AID 483); conditions: exon1htt(103Q)mCFP cell line, aggregate imaging, at 2 µM; inhibition of aggregation: stronger effect = higher value; nuclei count: measured here: cell count, toxicity;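 note: compound exposure lasted 3 days before fixation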;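 for nuclei count: percent of the per-plate median nuclei count of sample wells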
[3] = inhibitors of E-selectin induction by TNFa, primary screen, imaging, HUVEC, immunofluorescence, MLSMR starter and 10KST1 sets (AID 487;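 active = visually confirmed hit in the image check and inhibition above 20%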;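 for inhibition: signal is fraction of cell area covered by stained E-selectin grains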;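 for nuclei count: 100% = median nuclei count of all wells on the same plate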); conditions: HUVEC TNFalpha-induced E-selectin immunofluorescence imaging, at 2 µM; inhibition: stronger effect = higher value; nuclei count: measured here: cell number, toxicity
[4] = molecular target: Voltage-gated potassium channel subunit beta-2 (Rattus norvegicus) (UniProt P62483); assay: KvBeta enzyme negative modulators, primary screen, biochemical, NADPH fluorescence (AID 622;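 active = fluorescence slope higher than the sample average by over 3 SD, cut at about -0.22 in these data, passing the limit was not always enough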;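 note: slope of raw intensity against log time taken from 70 to 1610 s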); conditions: recombinant KvBeta, 4-cyanobenzaldehyde reduction, at 10 µM, stronger effect = higher value
Voltage-gated potassium channel subunit beta-2 (Rattus norvegicus), sequence (P62483 whole entry, looked up): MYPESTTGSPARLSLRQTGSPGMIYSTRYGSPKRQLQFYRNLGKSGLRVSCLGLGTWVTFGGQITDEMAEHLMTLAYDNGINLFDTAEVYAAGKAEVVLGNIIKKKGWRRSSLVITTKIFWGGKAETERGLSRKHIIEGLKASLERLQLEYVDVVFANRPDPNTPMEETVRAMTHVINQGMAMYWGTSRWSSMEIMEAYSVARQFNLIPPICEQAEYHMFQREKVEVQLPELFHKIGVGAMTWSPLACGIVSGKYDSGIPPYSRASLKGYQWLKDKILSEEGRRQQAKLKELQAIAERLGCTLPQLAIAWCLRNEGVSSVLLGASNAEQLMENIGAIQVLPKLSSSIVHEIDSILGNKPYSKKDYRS

[5] = molecular target: Voltage-gated potassium channel subunit beta-2 (Rattus norvegicus) (UniProt P62483); assay: KvBeta positive modulators, primary screen, biochemical, NADPH fluorescence (AID 623;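 active = NADPH fluorescence slope more negative than the mean of all samples by about 3 SD, 99.7% confidence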;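 note: fluorescence intensity change per second fitted from 20 to 320 s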); conditions: Recombinant KvBeta, NADPH fluorescence decrease slope, 10 min; at 10 µM; stronger effect = lower value
[6] = molecular target: Alpha-2C adrenergic receptor (Homo sapiens) (UniProt P18825); assay: modulators of alpha2C/GIRK thallium flux, primary screen, cell-based, HEK293 alpha2C/GIRK1/2 (AID 624;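 active = fluorescence slope after compound addition differing from the mean of all screened samples at 99.7% confidence, in either direction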;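 note: slope of fluorescence ratio to pre-addition baseline per second over 15 to 24 s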); conditions: thallium flux BTC fluorescence, at 10 µM, actives lie on both sides
Alpha-2C adrenergic receptor (Homo sapiens), sequence (P18825 whole entry, looked up): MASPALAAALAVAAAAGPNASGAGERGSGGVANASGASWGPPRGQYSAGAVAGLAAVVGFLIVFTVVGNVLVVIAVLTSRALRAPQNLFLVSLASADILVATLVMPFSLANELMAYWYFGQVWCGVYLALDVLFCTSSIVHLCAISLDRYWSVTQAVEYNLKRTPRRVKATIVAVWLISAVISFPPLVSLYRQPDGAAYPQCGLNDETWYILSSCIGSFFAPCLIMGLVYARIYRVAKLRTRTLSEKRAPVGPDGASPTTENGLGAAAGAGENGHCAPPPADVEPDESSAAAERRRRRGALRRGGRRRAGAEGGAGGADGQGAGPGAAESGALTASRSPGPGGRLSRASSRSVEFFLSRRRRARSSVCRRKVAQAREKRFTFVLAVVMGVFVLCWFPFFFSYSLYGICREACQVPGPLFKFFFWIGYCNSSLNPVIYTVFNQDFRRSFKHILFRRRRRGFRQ

[7] = inhibitors of Sendai virus-induced IRF3 signaling, primary screen, TLR/RLR signaling modifier project, cell-based, Sendai virus stimulus, luciferase, 10K MLSCN set (AID 602276;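 active = inhibition at or above 50% at 10 µM; inactive = inhibition below 50%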;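 note: firefly luciferase from ISG56 promoter only with Renilla not read in this screen; 0% = Sendai virus plus DMSO and 100% = medium plus DMSO without virus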); conditions: HEK293 RL24 IRF3 luciferase reporter, at 10 µM, stronger effect = higher value
[8] = inhibitors of poly I:C-induced TLR3 signaling, primary screen, cell-based, poly I:C stimulus, luciferase, 10K MLSCN set (AID 602277;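 active = inhibition of the reporter signal at or above 50%; inactive = inhibition below 50%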); conditions: HEK293-TLR3 RL24 IRF3 luciferase reporter, at 10 µM, stronger effect = higher value

Row | SMILES | cell count [1] | inhibition [1] | inhibition of aggregation [2] | nuclei count [2] | inhibition [3] | nuclei count [3] | fluorescence slope [4] | NADPH fluorescence slope [5] | slope [6] | inhibition [7] | inhibition [8]
1 | CCOc1ccc2[nH]c(=O)c(CN(Cc3nnnn3CCc3ccccc3)CC3CCCO3)cc2c1 (stereo not drawn) | 742 | -1.7% (inactive) | -4.9% (inactive) | 113% | 17.7% (inactive) | 107% | -0.476 (inactive) | -0.000196 (inactive) | 0.00465 (inactive) | 3.9% (inactive) | 16.9% (inactive)
2 | CCOc1ccc(C2C(C#N)=C(N)Oc3cc(C)n(CCN(C)C)c(=O)c32)cc1OCC (stereo not drawn) | 587 | -7.4% (inactive) | 1.7% (inactive) | 98.3% | 11.8% (inactive) | 93.1% | -0.588 (inactive) | -4.4e-05 (inactive) | 0.00685 (inactive) | 14.3% (inactive) | 38.2% (inactive)
3 | Cc1ccccc1NC(=O)CSc1nc(N)c(C#N)c(-c2cccs2)c1C#N | 440 | -0.3% (inactive) | -16.8% (inactive) | 110% | -12.2% (inactive) | 98.8% | -0.475 (inactive) | -4.8e-05 (inactive) | 0.00696 (inactive) | 11.6% (inactive) | 14.3% (inactive)
4 | CC(C)c1ccc(NC(=O)CCNS(=O)(=O)c2cccc3nonc23)cc1 | 669 | -6.5% (inactive) | 24.6% (inactive) | 98% | -55.8% (inactive) | 106% | -0.544 (inactive) | 2.2e-05 (inactive) | 0.00564 (inactive) | 16.4% (inactive) | 24.2% (inactive)
5 | CC1=C(C(=O)N2CCCCC2)C2(CCC(C)CC2)OC1=O (stereo not drawn) | 759 | -1.1% (inactive) | -11.5% (inactive) | 118% | -27.8% (inactive) | 120% | -0.524 (inactive) | -1.1e-05 (inactive) | 0.00741 (inactive) | 15.2% (inactive) | 20.4% (inactive)
6 | O=C(C1CCN(S(=O)(=O)c2cccc3cccnc23)CC1)N1CCN(C2CCCCC2)CC1 | 412 | 10.7% (inactive) | 3.3% (inactive) | 69.2% | -22.1% (inactive) | 106% | -0.565 (inactive) | -1.6e-05 (inactive) | 0.00678 (inactive) | -4.22% (inactive) | 35.6% (inactive)
7 | Cc1oc(-c2ccccc2Cl)nc1CSCC(=O)N1CCCC1 | 319 | 9.3% (inactive) | 19.4% (inactive) | 91.6% | 62.6% (active) | 102% | -0.572 (inactive) | 5.9e-06 (inactive) | 0.00514 (inactive) | -10.3% (inactive) | 8.17% (inactive)
8 | Cc1ccc(NC(=O)c2ccccc2F)nc1 | 336 | -8.1% (inactive) | 0.7% (inactive) | 123% | -16.4% (inactive) | 111% | -0.374 (inactive) | -6.3e-05 (inactive) | 0.00526 (inactive) | -16.7% (inactive) | -41.6% (inactive)
9 | CCOC(=O)CCCOC(=O)c1ccc(S(=O)(=O)N(C)C)cc1 | 374 | -12.5% (inactive) | 2.8% (inactive) | 67.5% | -8.8% (inactive) | 106% | -0.454 (inactive) | -4.3e-05 (inactive) | 0.00644 (inactive) | 0.818% (inactive) | 10.6% (inactive)
10 | O=C(c1cccnc1)N1CCN(Cc2ccc3c(c2)OCO3)CC1 | 64 | 11% (inactive) | -2.8% (inactive) | 88.3% | 29.2% (inactive) | 87.6% | -0.411 (inactive) | -5.6e-05 (inactive) | 0.00498 (inactive) | 14.2% (inactive) | 13.5% (inactive)
11 | CC(C)CC(OC(=O)c1cccs1)C(=O)NCc1ccco1 (stereo not drawn) | 364 | 19.1% (inactive) | -9% (inactive) | 91.6% | 2.7% (inactive) | 106% | -0.425 (inactive) | -2.5e-05 (inactive) | 0.00495 (inactive) | 6.99% (inactive) | 11.5% (inactive)
12 | COC(=O)c1[nH]c2ccc(F)cc2c1NS(=O)(=O)c1ccc(OC)cc1OC | 682 | -11% (inactive) | -3.2% (inactive) | 106% | -80.2% (inactive) | 152% | -0.598 (inactive) | -5.6e-05 (inactive) | 0.00552 (inactive) | 16.7% (inactive) | 45.4% (inactive)
13 | O=C(NCCc1ccccn1)c1ccc(COc2ccccc2)o1 | 450 | -26.3% (inactive) | 8.3% (inactive) | 93.3% | -39.9% (inactive) | 156% | -0.449 (inactive) | -4.6e-05 (inactive) | 0.00624 (inactive) | 3.41% (inactive) | -2.41% (inactive)
14 | Cc1cc(NC(=O)c2cc3ccccc3o2)cc(C)c1OCC(=O)N1CCOCC1 | 388 | 7.3% (inactive) | -7% (inactive) | 121% | -11.8% (inactive) | 115% | -0.526 (inactive) | -4.4e-05 (inactive) | 0.00621 (inactive) | -1.27% (inactive) | -52% (inactive)
15 | C=CCn1c(CC#N)nnc1N1CCOCC1 | 481 | 0.7% (inactive) | -15% (inactive) | 116% | -92% (inactive) | 118% | -0.487 (inactive) | 2.7e-05 (inactive) | 0.00619 (inactive) | 6.66% (inactive) | 13.3% (inactive)
16 | CN(C)c1ccc(C(=O)Nc2nnc(-c3ccc(Cl)cc3)o2)cc1 | 671 | 1.3% (inactive) | -15.9% (inactive) | 109% | -46.6% (inactive) | 113% | -0.409 (inactive) | -6.1e-05 (inactive) | 0.00542 (inactive) | 13% (inactive) | 29.7% (inactive)
17 | COc1ccc(-c2ccc(-c3noc(-c4cccs4)n3)c(OC)n2)cc1 | 391 | 6.8% (inactive) | 20.7% (inactive) | 95.6% | -18.2% (inactive) | 102% | -0.0459 (active) | -6.5e-07 (inactive) | 0.00541 (inactive) | -28.9% (inactive) | -86.9% (inactive)
18 | CCc1ccc(Nc2cc(=O)n(C3CCCCC3)c(=O)[nH]2)cc1 | 385 | 3.9% (inactive) | -8.7% (inactive) | 104% | -1.5% (inactive) | 121% | -0.579 (inactive) | -2.4e-05 (inactive) | 0.00696 (inactive) | -13.5% (inactive) | -97.2% (inactive)
19 | CCCC(=O)Nc1nc2ccc(S(N)(=O)=O)cc2s1 | 718 | -1.8% (inactive) | -16.5% (inactive) | 102% | -9.7% (inactive) | 100% | -0.406 (inactive) | 5.8e-05 (inactive) | 0.00596 (inactive) | -18.7% (inactive) | -57.7% (inactive)
20 | COc1cccc(CNC(=O)CCS(=O)(=O)c2cccc3nsnc23)c1 | 667 | -6.5% (inactive) | -34.5% (inactive) | 112% | 8.1% (inactive) | 109% | -0.513 (inactive) | -3.9e-05 (inactive) | 0.00504 (inactive) | 13.8% (inactive) | 24.3% (inactive)
21 | CC1(C)C(c2ccccc2)=NC(c2ccccc2)N1O (stereo not drawn) | 422 | -2.8% (inactive) | 1.2% (inactive) | 107% | -22.6% (inactive) | 113% | -0.428 (inactive) | -3e-05 (inactive) | 0.0012 (inactive) | 5.11% (inactive) | 35.3% (inactive)
22 | Cn1c(=O)[nH]c(=O)c2[nH]c(NCCCN3CCOCC3)nc21 | 572 | 4.8% (inactive) | 8% (inactive) | 92.2% | -36.4% (inactive) | 112% | -0.613 (inactive) | -1.9e-05 (inactive) | 0.00608 (inactive) | 9.97% (inactive) | 14.9% (inactive)
23 | CCOc1ccc(N2CC(C(=O)Nc3cccc(C)c3C)CC2=O)cc1 (stereo not drawn) | 694 | 0.6% (inactive) | 12.5% (inactive) | 85.4% | -61.5% (inactive) | 114% | -0.608 (inactive) | -1.8e-05 (inactive) | 0.00361 (inactive) | 8.36% (inactive) | 8.88% (inactive)
24 | CCCc1cc(=O)[nH]c(Nc2ccc(OC)c(Cl)c2)n1 | 238 | -0.8% (inactive) | 17.6% (inactive) | 88.1% | 25.7% (inactive) | 70.9% | -0.478 (inactive) | -8.5e-06 (inactive) | 0.00603 (inactive) | -1.81% (inactive) | 46.2% (inactive)
25 | O=S(=O)(NCC1CCCO1)c1ccc2c(c1)OCCO2 (stereo not drawn) | 311 | -5.5% (inactive) | -1% (inactive) | 122% | -67.1% (inactive) | 120% | -0.469 (inactive) | -9.9e-06 (inactive) | 0.00518 (inactive) | 6.84% (inactive) | 7.25% (inactive)
26 | COC(=O)c1ccsc1NC(=O)CN1C(=O)CCC1=O | 479 | -5.9% (inactive) | 2.9% (inactive) | 86.8% | -15.8% (inactive) | 100% | -0.476 (inactive) | -3.2e-05 (inactive) | 0.0049 (inactive) | -11.8% (inactive) | -9.21% (inactive)
27 | CC(C)Cn1c(-c2ccc(F)cc2)n[nH]c1=S | 390 | 2.6% (inactive) | -11.3% (inactive) | 106% | -69.3% (inactive) | 118% | -0.395 (inactive) | -3.7e-05 (inactive) | 0.0039 (inactive) | 9.62% (inactive) | 12.7% (inactive)
28 | Fc1ccccc1C(c1nnnn1Cc1ccc2c(c1)OCO2)N1CCN(Cc2ccccc2)CC1 (stereo not drawn) | 324 | -0.8% (inactive) | -2.5% (inactive) | 112% | 30.7% (inactive) | 108% | -0.631 (inactive) | 1.1e-05 (inactive) | 0.00506 (inactive) | -8.04% (inactive) | -3.59% (inactive)
